Assay results reported in PubChem BioAssay (EPA / NIEHS).
Active and inactive are the calls of the source. Rule for the calls: active = hit-call score of the fitted dose curve at least 0.9, where 1 is the maximum; inactive = score below 0.9.

Columns and labels:
Conditions in all cases: mRNA level, 48 h; actives raise or lower the signal
[1] = read-out: Early growth response protein 1 (EGR1) transcription factor, EGR1 (gene 1958); test: LTEA_HepaRG_EGR1: Life Technologies and Expression Analysis (LTEA) Assay for Early growth response protein 1 (EGR1) transcription factor using HepaRG (AID 2283490)
Summary of the method: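 HepaRG, 48 h exposure, 8-pt half-log series from 100 uM, 0.5% DMSO vehicle; EGR1 transcript by TaqMan qRT-PCR (Fluidigm array), housekeeping-normalized; bidirectional fit relative to DMSO baseline.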

[2] = read-out: Ezrin (EZR), EZR (gene 7430); test: LTEA_HepaRG_EZR: Life Technologies and Expression Analysis (LTEA) Assay for Ezrin (EZR) using HepaRG (AID 2283491)
Summary of the method: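 EZR transcript levels came from Fluidigm qRT-PCR and were normalized to three housekeeping genes after 48 h chemical exposure of HepaRG cells. Dosing used an 8-point half-log series with a 100 uM top concentration in 0.5% DMSO, tested in duplicate; both directions were fitted versus vehicle.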

[3] = read-out: Cytochrome P450 3A7 (Homo sapiens) (UniProt P24462); test: LTEA_HepaRG_CYP3A7: Life Technologies and Expression Analysis (LTEA) Assay for CYP3A7 using HepaRG (AID 2283492)
Summary of the method: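 Cells were thawed, plated, cultured 48 h, then treated for a further 48 h with chemicals (eight-point half-log series from 100 uM, 0.5% DMSO). RNA was isolated and CYP3A7 expression quantified by qRT-PCR normalised to ACTB, GAPDH and POLR2A.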

CYP3A5 (gene 1577) = test: LTEA_HepaRG_CYP3A5: Life Technologies and Expression Analysis (LTEA) Assay for CYP3A5 using HepaRG (AID 2283493)
Summary of the method: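 mRNA levels were quantified by qRT-PCR on Fluidigm arrays and normalized to three housekeeping genes. Differentiated HepaRG cells received 48 h exposure (top 100 uM, half-log steps, 0.5% DMSO vehicle, duplicate); bidirectional fitting versus DMSO.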

[4] = read-out: Fatty Acid-Binding Protein 1 (FABP1), FABP1 (gene 2168); test: LTEA_HepaRG_FABP1: Life Technologies and Expression Analysis (LTEA) Assay for Fatty Acid-Binding Protein 1 (FABP1) using HepaRG (AID 2283494)
Summary of the method: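 qRT-PCR readout of FABP1 transcript (normalized to three housekeeping genes) after 48 h chemical exposure of HepaRG cells; eight concentrations, half-log steps, max 100 uM, 0.5% DMSO vehicle; gain or loss fitted relative to DMSO baseline.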

[5] = read-out: Cytochrome P450 4A22 (Homo sapiens) (UniProt Q5TCH4); test: LTEA_HepaRG_CYP4A22: Life Technologies and Expression Analysis (LTEA) Assay for Cytochrome P450 4A22 (CYP4A22) using HepaRG (AID 2283495)
Summary of the method: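 Cryopreserved HepaRG cells, plated and cultured 48 h, then switched to serum-free induction medium and treated 48 h (duplicates, up to 100 uM, half-log steps, 0.5% DMSO). Expression change of CYP4A22 was fitted bidirectionally against vehicle.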

[6] = read-out: Cytochrome P450 7A1 (Homo sapiens) (UniProt P22680); test: LTEA_HepaRG_CYP7A1: Life Technologies and Expression Analysis (LTEA) Assay for Cytochrome P450 7A1 (CYP7A1) using HepaRG (AID 2283496)
Summary of the method: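 HepaRG, 48 h exposure, 8-pt half-log series from 100 uM, 0.5% DMSO vehicle, duplicates. Readout: TaqMan qRT-PCR mRNA vs three housekeeping genes; bidirectional curve fit against DMSO baseline.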

[7] = read-out: Glutathione S-Transferase (GSTA2), GSTA2 (gene 2939); test: LTEA_HepaRG_GSTA2: Life Technologies and Expression Analysis (LTEA) Assay for Glutathione S-Transferase (GSTA2) using HepaRG (AID 2283497)
Summary of the method: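 qRT-PCR readout of GSTA2 transcript, normalized to three housekeeping genes, fitted bidirectionally against 0.5% DMSO baseline. Differentiated HepaRG cells received compound for 48 h at 8 concentrations (top 100 uM, half-log steps).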

[8] = read-out: growth arrest and DNA damage 45 (GADD45G), GADD45G (gene 10912); test: LTEA_HepaRG_GADD45G: Life Technologies and Expression Analysis (LTEA) Assay for growth arrest and DNA damage 45 (GADD45G) using HepaRG (AID 2283499)
Summary of the method: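 Human hepatic HepaRG line treated 48 h with chemicals (eight concentrations, half-log steps from 100 uM); transcript induction or repression of GADD45G scored by qRT-PCR versus DMSO vehicle.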

[9] = read-out: Glutamate-cysteine ligase regulatory (GCLM), GCLM (gene 2730); test: LTEA_HepaRG_GCLM: Life Technologies and Expression Analysis (LTEA) Assay for Glutamate-cysteine ligase regulatory (GCLM) using HepaRG (AID 2283500)
Summary of the method: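 GCLM expression quantified by qRT-PCR, normalized to three housekeeping genes, after 48 h chemical treatment of HepaRG cells in duplicate at 8 concentrations (top 100 uM, half-log steps, 0.5% DMSO). Changes fitted both directions against vehicle.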

[10] = read-out: Glutathione S-transferase M3 (GSTM3), GSTM3 (gene 2947); test: LTEA_HepaRG_GSTM3: Life Technologies and Expression Analysis (LTEA) Assay for Glutathione S-transferase M3 (GSTM3) using HepaRG (AID 2283501)
Summary of the method: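 Changes in GSTM3 expression, an oxidative-stress marker, were scored by bidirectional curve fitting against 0.5% DMSO vehicle. Human HepaRG cultures received chemicals for 48 h in duplicate, highest concentration 100 uM with half-log dilutions.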

[11] = read-out: Heat shock 70 kDa protein 1 (HSPA1A), gene 3303; test: LTEA_HepaRG_HSPA1A: Life Technologies and Expression Analysis (LTEA) Assay for Heat shock 70 kDa protein 1 (HSPA1A) using HepaRG (AID 2283502)
Summary of the method: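 HSPA1A expression measured by qRT-PCR with ACTB/GAPDH/POLR2A normalization; curves fitted in both directions relative to DMSO vehicle. Exposure: 48 h in HepaRG cells, duplicate 8-point half-log series from 100 uM, 0.5% DMSO, serum-free induction medium.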

[12] = read-out: Hypoxia-inducible factor 1-alpha (Homo sapiens) (UniProt Q16665); test: LTEA_HepaRG_HIF1A: Life Technologies and Expression Analysis (LTEA) Assay for Hypoxia-inducible factor 1 (HIF1A) Trancription factor using HepaRG (AID 2283503)
Summary of the method: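 HIF1A transcript level read by qRT-PCR (ACTB, GAPDH, POLR2A normalization) after 48 h chemical exposure of HepaRG cultures. Eight half-log concentrations, top 100 uM, 0.5% DMSO vehicle, duplicates; bidirectional curve fit against DMSO baseline.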

[13] = read-out: 3-Hydroxy-3-Methylglutaryl-CoA Synthase 2 (HMGCS2), HMGCS2 (gene 3158); test: LTEA_HepaRG_HMGCS2: Life Technologies and Expression Analysis (LTEA) Assay for 3-Hydroxy-3-Methylglutaryl-CoA Synthase 2 (HMGCS2) using HepaRG (AID 2283504)
Summary of the method: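 Expression of HMGCS2 in human HepaRG liver cells is measured by qRT-PCR 48 h after dosing (highest 100 uM, half-log series, 0.5% DMSO). Values come from bidirectional concentration-response fitting with DMSO as baseline.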

HGF (gene 3082) = test: LTEA_HepaRG_HGF: Life Technologies and Expression Analysis (LTEA) Assay for Hepatocyte Growth Facto (HGF) using HepaRG (AID 2283505)
Summary of the method: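 Gain or loss of HGF mRNA in human HepaRG liver cells after 48 h chemical exposure; eight concentrations up to 100 uM with 0.5% DMSO vehicle, quantified by TaqMan qRT-PCR.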

[14] = read-out: Insulin Like Growth Factor 1 (IGF1), IGF1 (gene 3479); test: LTEA_HepaRG_IGF1: Life Technologies and Expression Analysis (LTEA) Assay for Insulin Like Growth Factor 1 (IGF1) using HepaRG (AID 2283506)
Summary of the method: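 Expression measured by TaqMan qRT-PCR on a Fluidigm array, with three housekeeping genes for normalisation, after 48 h treatment of HepaRG cells. Top concentration 100 uM with half-log steps, 0.5% DMSO vehicle, bidirectional fit.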

[15] = read-out: Intercellular Adhesion Molecule 1 (ICAM1), ICAM1 (gene 3383); test: LTEA_HepaRG_ICAM1: Life Technologies and Expression Analysis (LTEA) Assay for Intercellular Adhesion Molecule 1 (ICAM1) using HepaRG (AID 2283507)
Summary of the method: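 Gain or loss of transcript in HepaRG hepatic cells is quantified by qRT-PCR after 48 h chemical exposure (up to 100 uM, half-log steps), with DMSO as baseline.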

[16] = read-out: Insulin-like growth factor-binding protein 1 (IGFBP1), IGFBP1 (gene 3484); test: LTEA_HepaRG_IGFBP1: Life Technologies and Expression Analysis (LTEA) Assay for Insulin-like growth factor-binding protein 1 (IGFBP1) using HepaRG (AID 2283508)
Summary of the method: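 mRNA induction or loss was quantified by qRT-PCR after 48 h chemical exposure of human HepaRG cells, with 0.5% DMSO as vehicle and baseline. Concentration-response over eight points up to 100 uM.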

[17] = read-out: Interleukin 6 Receptor (IL6R), IL6R (gene 3570); test: LTEA_HepaRG_IL6R: Life Technologies and Expression Analysis (LTEA) Assay for Interleukin 6 Receptor (IL6R) using HepaRG (AID 2283510)
Summary of the method: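 IL6R transcript level by qRT-PCR after 48 h chemical exposure (8-point, half-log, max 100 uM, 0.5% DMSO vehicle) of HepaRG cells in serum-free induction medium. Normalized to three housekeeping genes; curves fitted in both directions relative to DMSO.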

[18] = read-out: Interleukin 6 (IL6), IL6 (gene 3569); test: LTEA_HepaRG_IL6: Life Technologies and Expression Analysis (LTEA) Assay for Interleukin 6 (IL6) using HepaRG (AID 2283509)
Summary of the method: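 qRT-PCR read-out of IL6 transcript, normalized to three housekeeping genes, after 48 h chemical exposure of HepaRG cells; 8-point half-log series, top 100 uM, 0.5% DMSO vehicle. Bidirectional curve fitting against DMSO baseline.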

Measured: AC50

Hypoxia-inducible factor 1-alpha (Homo sapiens), sequence (Q16665 whole entry, looked up): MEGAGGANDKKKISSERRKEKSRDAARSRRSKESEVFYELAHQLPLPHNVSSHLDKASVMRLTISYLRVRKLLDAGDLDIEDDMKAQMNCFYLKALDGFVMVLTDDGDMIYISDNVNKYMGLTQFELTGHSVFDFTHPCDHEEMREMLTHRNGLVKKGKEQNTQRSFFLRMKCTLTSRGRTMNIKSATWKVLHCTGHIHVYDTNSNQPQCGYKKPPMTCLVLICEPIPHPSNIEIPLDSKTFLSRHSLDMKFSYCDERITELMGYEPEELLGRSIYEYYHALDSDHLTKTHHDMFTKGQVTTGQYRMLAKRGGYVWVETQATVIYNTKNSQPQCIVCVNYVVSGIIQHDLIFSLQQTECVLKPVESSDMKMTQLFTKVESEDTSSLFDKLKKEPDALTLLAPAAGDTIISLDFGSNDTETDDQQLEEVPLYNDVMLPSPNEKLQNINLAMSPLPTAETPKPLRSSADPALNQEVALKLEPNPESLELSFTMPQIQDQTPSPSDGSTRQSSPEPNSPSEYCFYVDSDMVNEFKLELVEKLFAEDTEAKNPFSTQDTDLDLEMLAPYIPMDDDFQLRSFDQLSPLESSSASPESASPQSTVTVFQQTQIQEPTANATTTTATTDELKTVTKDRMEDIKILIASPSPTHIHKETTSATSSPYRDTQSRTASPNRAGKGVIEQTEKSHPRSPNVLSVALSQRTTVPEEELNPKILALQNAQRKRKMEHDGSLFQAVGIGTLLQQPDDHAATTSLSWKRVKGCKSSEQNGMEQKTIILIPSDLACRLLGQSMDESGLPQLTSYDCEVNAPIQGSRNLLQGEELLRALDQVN
Cytochrome P450 3A7 (Homo sapiens), sequence (P24462 whole entry, looked up): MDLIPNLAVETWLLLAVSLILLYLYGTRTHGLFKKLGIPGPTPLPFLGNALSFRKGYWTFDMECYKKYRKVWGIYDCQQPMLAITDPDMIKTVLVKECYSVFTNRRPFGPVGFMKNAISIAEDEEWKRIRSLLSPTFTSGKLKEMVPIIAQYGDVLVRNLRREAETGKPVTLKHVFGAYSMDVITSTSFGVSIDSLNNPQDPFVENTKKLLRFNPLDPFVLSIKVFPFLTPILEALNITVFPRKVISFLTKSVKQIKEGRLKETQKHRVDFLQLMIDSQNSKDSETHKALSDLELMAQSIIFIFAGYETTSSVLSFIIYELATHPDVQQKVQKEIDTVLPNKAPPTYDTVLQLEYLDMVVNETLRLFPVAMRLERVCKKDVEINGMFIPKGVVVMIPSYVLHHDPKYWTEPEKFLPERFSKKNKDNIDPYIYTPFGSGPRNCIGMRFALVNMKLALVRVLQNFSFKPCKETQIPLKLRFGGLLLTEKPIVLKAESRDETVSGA

Cc1[nH]nc2c1N=C(c1ccccc1Cl)c1cc([N+](=O)[O-])ccc1N2
active: [2] 1.38 µM | [3] 2.83 µM | CYP3A5 (gene 1577) 13.4 µM | [4] 8.85 µM | [5] 8.32 µM | [6] 27 µM | [7] 17.2 µM | [8] 0.557 µM | [10] 50 µM | [13] 28.8 µM | HGF (gene 3082) 2.84 µM | [14] 1.88 µM | [16] 79.6 µM
inactive: [1] | [9] | [11] | [12] | [15] | [17]

CCCCC(CC)C(=O)O (centres undefined)
inactive: [1] | [2] | [3] | CYP3A5 (gene 1577) | [4] | [5] | [6] | [7] | [8] | [9] | [10] | [11] | [12] | [13] | HGF (gene 3082) | [14] | [15] | [16] | [18] | [17]
